In PubChem BioAssay (NCI) one finds growth data, which are given here for 38 compounds.

Where “and” joins values, the source holds several entries; their conditions need not be identical. Identical values can stand only once. The panel holds about 83,000 compounds, 20% with a hit somewhere; the sample as a whole holds those more often.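 Single-dose data. Exposure time 48 hours. Values below 10 considered active.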 Calls of active or inactive are those of the source.

The test system of this assay is SK-MEL-5 melanoma. Briefly: NCI-60 one-dose screen, 48 h (100 = growth as untreated, 0 = no growth, -100 = all killed). As to conditions: 10 µM unless noted.
Take `CS(=O)(=O)c1ccc(-n2nc(C(=O)NCc3ccccc3)cc2-c2ccc(Cl)cc2)cc1`: the growth is 71.5% (inactive). `CCCCCCCCc1cccc(CC(=O)Nc2ccc(C)cc2C(=O)O)c1`: the growth was 36.5% [25 µM] (inactive). The value for `COc1ccc(-c2cc(C(=O)Oc3ccc(C=O)cc3OC)nn2-c2ccc(S(C)(=O)=O)cc2)cc1` was 98% (inactive). Consider `O=C(NN1C(=O)/C(=C/C=C/c2ccc([N+](=O)[O-])o2)SC1=S)c1ccncc1`, for which the growth was -99.5% (active). Take `N#Cc1c(-c2ccc(F)cc2)nc(SCc2ccccc2)nc1N1CCNCC1`: the growth was -100% (active). Under `COc1ccc(/C=C/C(=O)c2ccc(OC)c(S(N)(=O)=O)c2)c(C(F)(F)F)c1` stands 18.9% (inactive); under `COc1ccccc1Nc1nnc(-c2c[nH]c3ccccc23)o1`, -32.7% (active). The value for `COc1ccc2c(c1)N=c1c-2cc2c(O)[nH]c(=S)n2c1=O` was 13.5% (inactive); that for `CS(=O)(=O)Nc1cc(-c2ccc3ncnc(N4CCc5cc(F)c(Cl)cc54)c3c2)cnc1Cl` was -72.8% (active). With `CC(=O)Nc1ccc(S(=O)(=O)Nc2ccc(-c3ccc4c(c3)NC(=O)/C4=C\c3ccc[nH]3)cc2)cc1`, the growth is 92.6% (inactive). The value for `Cc1nn(-c2ccccc2)c2nc(C)n(CC(=O)N/N=C/c3cccc([N+](=O)[O-])c3)c(=O)c12` was 97.6% (inactive); that for `CCC(=O)c1cc(C(=O)OC)c2ccc3c4ccccc4ccc3n12` was 93.8% (inactive). Under `Cc1ccc(C(=O)Nc2cc(-n3cnc(F)c3)cc(C(F)(F)F)c2)cc1C#Cc1cnc2cccnn12` stands 38.3% (inactive). Under `O=C(N=Nc1c(O)[nH]c2ccc(Cl)cc12)c1ccc2nc(-c3ccc(Cl)cc3)[nH]c2c1` stands 66.8% (inactive); under `COc1cc(C=O)ccc1OC(=O)c1cc(-c2ccc(C)cc2)n(-c2ccc(S(C)(=O)=O)cc2)n1`, 100% (inactive). As to `CC(C)CN1C(=O)/C(=C\C(=O)c2cc3ccccc3oc2=O)c2ccccc21`, the growth was 97% (inactive).

With `Nc1nc2cc(-c3ccc4ncnc(NCc5ccccc5)c4c3)ccc2o1`, the growth was 0.196% (active). Consider `Cc1cccc(NCC(=O)N2CCN(c3ncnc4c3cnn4-c3ccccc3)CC2)c1`, for which the growth is 37.5% (inactive).

`Cn1cc(-c2cc(N)n3nc(-c4c[nH]c5ccccc45)cc3n2)c2cc(F)ccc21`: the growth was 67.4% (inactive). For `CCCCCCCCCc1ccc(C(=O)Nc2cc(C)ccc2C(=O)OC)cc1`, the growth is 102% (inactive). The value for `NC1(c2ccc(-c3ccc4ncnc(NCc5ccccc5)c4c3)cn2)COC1` was 101% (inactive) and 107% (inactive); that for `CCCCNC(=S)Nc1ccc(OCc2nc3ccc(Cl)cc3[nH]2)cc1` was 42.5% (inactive). Consider `CCC1(OC(=O)c2ccccc2SSCCOC(=O)CCCCC2SCC3NC(=O)NC32)C(=O)OCc2c1cc1n(c2=O)Cc2cc3ccccc3nc2-1` (stereo not drawn), for which the growth was 21.1% (inactive). The value for `COc1ccc(/C=C/c2nc3ccccc3c(=O)n2CC(=O)Nc2ccccc2)cc1` was 71.6% (inactive); that for `CC[C@]12C=CCN3CC[C@@]4(c5ccc(OC)cc5N(C)[C@H]4[C@@](O)(C(=O)OC)[C@@H]1OC(=O)CCCC[P+](c1ccc(F)cc1)(c1ccc(F)cc1)c1ccc(F)cc1)[C@@H]32` was -59.7% (active). Under `COc1ccccc1NC(=O)N/N=C/c1c[nH]c2ccccc12` stands 4.48% (active). Under `Cc1ccc(C2CC(c3ccc(NC(=O)Nc4ccccc4)cc3)=NN2c2ccc(S(C)(=O)=O)cc2)cc1` (stereo not drawn) stands -99.9% (active); under `CC1=C(C)C(=O)C(NCCN2CCOCC2)=C(Br)C1=O`, 62.1% (inactive); under `CC(=O)C[n+]1cccc2c3ccccc3ccc21`, 56.6% (inactive). Consider `Cc1nn(-c2ccccc2)c2nc(C)n(CC(=O)N/N=C/c3ccccc3O)c(=O)c12`, for which the growth was -2.79% (active). Under `O=C(CSc1nnc(-c2ccc(-c3nc4ccccc4[nH]3)cc2)o1)Nc1ccccc1` stands 82.7% (inactive). Under `Cc1cccc(-c2ccccc2Oc2ccc3nnc(Cl)n3n2)c1` stands 98.5% (inactive); under `Oc1cncc(-c2ccc3ncnc(N4CCc5cc(F)c(Cl)cc54)c3c2)c1`, 78.5% (inactive); under `CCOc1ccccc1[C@H]1C(C(=O)c2ccc(Cl)cc2)C2(N[C@@H]1c1ccccc1)C(=O)Nc1ccc(Br)cc12` (stereo partly drawn), -89.3% (active).

In the case of `Cc1ccc2c(c1)/C(=C/C(=O)c1cc3ccccc3oc1=O)C(=O)N2`, the growth is 94.2% (inactive).

In the case of `Cc1ccc(C(=O)C[n+]2cccc3c4ccccc4ccc32)cc1`, the growth was -88.8% (active). `COC(=O)CSC1=C(C)C(=O)C(OC)=C(OC)C1=O`: the growth was 86.4% (inactive).

Consider `CCCCCCCCc1ccc(C(=O)Nc2ccc(C)c(OP(=O)(O)O)c2)cc1`, for which the growth is 103% (inactive).
